GLP1R ag: activates the human GLP-1 receptor; actives 0.007% (n = 380,000); HEK293 GLP-1R CRE-luciferase, luminescence, 4-6 h; cells express a hypersensitive GLP-1R form; P43220; AID 624172; Potency, µM (top dose mostly 45.6 µM), most hits filed as activators
Target sequence (P43220 whole entry, looked up): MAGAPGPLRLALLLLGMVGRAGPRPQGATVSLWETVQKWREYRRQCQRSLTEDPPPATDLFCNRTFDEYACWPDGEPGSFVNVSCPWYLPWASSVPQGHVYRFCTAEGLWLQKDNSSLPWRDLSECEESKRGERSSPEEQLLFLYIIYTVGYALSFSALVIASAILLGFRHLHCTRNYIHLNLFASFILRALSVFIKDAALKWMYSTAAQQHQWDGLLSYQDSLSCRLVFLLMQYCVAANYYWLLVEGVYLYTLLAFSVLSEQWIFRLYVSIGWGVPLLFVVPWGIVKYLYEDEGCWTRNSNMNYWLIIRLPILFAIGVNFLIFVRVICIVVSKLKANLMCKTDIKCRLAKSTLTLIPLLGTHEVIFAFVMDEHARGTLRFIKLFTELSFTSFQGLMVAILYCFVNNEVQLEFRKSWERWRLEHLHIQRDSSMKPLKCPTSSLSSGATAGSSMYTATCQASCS
GLP-1R inv ag: inverse agonists of human GLP-1 receptor; P43220; Potency, µM (titrated, usually from 38.3 µM), most hits filed as inhibitors; AID 624417; actives 1.6% (n = 410,000); HEK293 GLP-1R CRE-luciferase, luminescence, 24 h; GLP-1R form is constitutively active; also: nearly all actives have a fitted effect of over 55% in size
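HEK293 cells stably co-expressing constitutively active GLP-1R and a cAMP-responsive luciferase reporter were seeded in DMEM with 10% Nu serum, given compounds after 12 h, and incubated 24 h at 37 deg C. Luminescence was then read.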
PTHR1 ag: agonists of human PTHR1 parathyroid hormone receptor; AID 743266; Potency, µM (titrated, usually from 115 µM), usual class: activators; actives 0.075% (n = 410,000); HEK293 GP2 PTHR1 cells, GloSensor cAMP luminescence, 1 h; also: nearly all actives have a fitted effect of over 55% in size
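HEK-293-derived GP2 cells expressing PTHR1 and a GloSensor cAMP reporter, 3,000/well, plated overnight, given luciferin plus IBMX (each 0.5 mM as added) for 1 h at 37 °C, then compound for 1 h at 37 °C. Luminescence was read after 15 min at room temperature.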
GCN5L2 inh: inhibitors of human GCN5L2 histone acetyltransferase | Q92830 | GCN5L2 HAT assay, ThioGlo1 CoA-SH fluorescence | Potency, µM (series often up to 58.9 µM), most hits filed as inhibitors | actives 0.21% (n = 390,000) | AID 504327
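qHTS, 1536-well. 20nM enzyme, pH 7.5 HEPES/EDTA/Tween-20 buffer; 15 min compound preinc., RT. Start: 75uM H3(1-25), 70uM AcCoA, 50uM ThioGlo1. Read Ex340/Em540 at t=0 (autofluorescence flag) and t=20 min.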
RGS4 inhibitor: human RGS4 inhibition; P49798; Transcreener GDP fluorescence polarization, RGS4-accelerated GTP hydrolysis; Potency, µM (highest dose often 114 µM), hits mostly inhibitors; AID 504845; actives 0.039% (n = 390,000); also: nearly all actives have a fitted effect of over 75% in size
Target sequence (P49798 whole entry, looked up): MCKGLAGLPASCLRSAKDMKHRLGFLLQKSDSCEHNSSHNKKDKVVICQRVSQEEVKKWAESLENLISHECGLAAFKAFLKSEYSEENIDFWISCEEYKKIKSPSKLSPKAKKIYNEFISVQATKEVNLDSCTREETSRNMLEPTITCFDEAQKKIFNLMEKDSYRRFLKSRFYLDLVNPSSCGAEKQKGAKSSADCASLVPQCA
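MLSMR compounds (23 nl, pin-transferred) preincubated 10 min at room temperature with a 500nM (2x) first reagent, then RGS4 at 900nM (2x) plus Transcreener GDP mix added; fluorescence polarization (620/688 nm) read before and after 90 min at 30 °C.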
GLP1R cytotox: cytotoxicity counter-screen for GLP-1 receptor inverse agonists. Potency, µM (highest dose often 38.3 µM), most hits filed as inhibitors. actives 0.13% (n = 410,000). HEK293 cAMP-luciferase reporter cells, luminescence, 24 h. AID 624418;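 also: loss of luciferase light is scored as toxicity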
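Luminescence readout: signal drop marks cytotoxicity. Plated cells grew 12 h at 37 °C, 5% CO2, received 23 nL compound for 24 h, then got luciferase reagent, read after 12 min at RT.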
Each line names hits and unclear results; the compound was inactive in the other large screens. Compounds with a hit are over-represented: about 1.8% of the library has one in this group of screens. Calls follow the shape of the dose curve; as a rule, active = well fitted curve in the direction sought with a large enough effect; inconclusive = small, poorly fitted or top-dose-only effect, or another doubt; inactive = no such curve, though single readings can be large; an effect the other way counts as inactive or inconclusive.

COc1ccc(OC)c(-c2nnc3n2N=C(c2ccc(OC(F)F)c(OCC4CC4)c2)CS3)c1	GLP1R ag inconclusive (no result: GLP-1R inv ag, GLP1R cytotox)
COc1ccc(C(=O)NCCc2nnc3ccc(SCC(=O)Nc4cc(C)on4)nn23)cc1	none
Cc1ccc(Cn2c(C)c3cnn(CC(=O)NCCc4ccc(Cl)cc4)c(=O)c3c2C)cc1	none (no result: GLP1R ag)
CCc1ccc(C(C)NC(=S)NC2CCCCC2)cc1 (stereo not given)	GLP-1R inv ag inconclusive
O=C(NCc1ccccc1F)c1ccc2c(c1)OCO2	none
CC(C)OC(=O)/C(=C\c1cccc2ccccc12)NC(=O)c1ccccc1	GLP-1R inv ag 10µM
CC(C)N(Cc1nc(-c2ccc(Cl)cc2)no1)C(=O)/C=C/c1ccccc1	GLP-1R inv ag 11µM
CC1SC(C)C(=O)N(CC(=O)Nc2ccc([N+](=O)[O-])cc2)C1=O (stereo not given)	none
Cc1ccc(C)c(N2CCN(CCCNC(=O)Cn3cccc3C(=O)c3ccccc3)CC2)c1	GLP-1R inv ag 5.01µM
Cc1cccc2cc(C#N)c(NCCCNS(=O)(=O)c3ccc(Cl)cc3)nc12	GLP-1R inv ag 10µM
COc1cc(/C=N/Nc2ccccc2)ccc1OC(=O)c1cccs1	GLP-1R inv ag inconclusive
CCOC(=O)c1c(-c2ccccc2)oc2ccc(OCC(O)CN(C)C)cc12 (stereo not given)	GLP-1R inv ag 2.82µM, GLP1R cytotox inconclusive
O=C(NCCc1ccccc1F)c1ccc2c(c1)OCCO2	GLP-1R inv ag 0.891µM
S=C(Nc1ccccc1)Nc1ccc(Br)cn1	GLP-1R inv ag inconclusive, GLP1R cytotox 3.5µM
CCCCNC(=O)COC(=O)c1c2c(nc3ccccc13)/C(=C\c1cccs1)CC2	GLP-1R inv ag 6.31µM (no result: GCN5L2 inh)
Cc1ccccc1C(=O)c1cccn1CC(=O)NCCCN1CCc2ccccc2C1	GLP-1R inv ag 10µM
CC(=O)N=c1scc(-c2ccccc2)n1-c1cccc(O)c1	GLP-1R inv ag 11µM
CC(Nc1nc(N2CCN(S(C)(=O)=O)CC2)nc2ccccc12)c1ccccc1 (stereo not given)	GLP1R cytotox inconclusive
CCC(C(=O)N1CCN(c2ccccc2)CC1)n1nc(C)c2sc3ccccc3c2c1=O (stereo not given)	none (no result: GLP1R ag)
CCOc1ccc(NC(=O)C2C3CCC4C(CCC32)C4(Cl)Cl)cc1 (stereo not given)	GLP-1R inv ag 7.08µM
CC1CCC(C(C)C)C(OCC(O)CNC(C)(C)C)C1 (stereo not given)	GLP-1R inv ag 11.2µM
CCOC(=O)c1c(-c2ccccc2)oc2ccc(OC(C)C(=O)O)cc12 (stereo not given)	none
CN1CCc2nc3ccc(Cl)cc3c(-c3ccccc3Cl)c2C1	GLP-1R inv ag inconclusive
O=C(O)c1cccc(-n2cccc2/C=C2/NC(=O)N(c3ccc(Cl)cc3)C2=O)c1	GCN5L2 inh 8.9µM, RGS4 inhibitor inconclusive
O=C1/C(=C/c2cccc([N+](=O)[O-])c2)CCc2ccccc21	none
COc1ccc(N2CC(NC(=O)CCCc3ccccc3)CC2=O)cc1 (stereo not given)	none (no result: GLP1R ag)
Cc1cccc2cc(C#N)c(NCCNS(=O)(=O)c3ccccc3)nc12	none
CC(=NNC(=S)N1CCN(c2ccccn2)CC1)c1ccccn1	RGS4 inhibitor inconclusive (no result: GCN5L2 inh)
Cc1ccccc1-c1nc(-c2ccccn2)no1	GLP-1R inv ag inconclusive
c1cc(SC2CCCCC2)cc(-c2nc3cnccn3c2NC2CCCCC2)c1	GLP-1R inv ag inconclusive, GCN5L2 inh inconclusive
COCC1=C(C(=O)OC(C)OC(=O)OC(C)C)N2C(=O)C(NC(=O)/C(=N/OC)c3csc(N)n3)[C@H]2SC1 (stereo not given in full)	none (no result: GLP-1R inv ag, PTHR1 ag, GCN5L2 inh, RGS4 inhibitor, GLP1R cytotox)
Cc1onc(-c2ccccc2)c1C(=O)N=C(N)c1ccc(C(F)(F)F)cc1	none
Cc1ccc(-n2ncc(C(=O)NCCc3c[nH]c4ccccc34)c2C2CCN(C(=O)OC(C)(C)C)CC2)cc1C	GLP-1R inv ag 11.2µM
Cn1c(CO)nc2cc(N)ccc21	none
COc1ccc(OC)c(-c2nnc3n2N=C(c2ccc(OC)c(OC)c2)CS3)c1	GLP1R ag 2.2µM (no result: GLP-1R inv ag, GLP1R cytotox)
FC(F)(F)c1ccc(C2[C@H]3CN(Cc4cccnc4)[C@H](c4ccccc4)C34CC2(c2cccnc2)C4)cc1 (stereo not given in full)	GLP-1R inv ag 11.2µM, GLP1R cytotox inconclusive
C/C(=N/NC(=O)CNC(=O)CCc1ccccc1)c1ccc(Cl)cc1	GLP-1R inv ag inconclusive, GLP1R cytotox inconclusive
CCCCn1nnnc1C(c1ccccc1)N1CCN(c2ncc(C(F)(F)F)cc2Cl)CC1 (stereo not given)	GLP-1R inv ag inconclusive (no result: GCN5L2 inh, RGS4 inhibitor)
Cc1ccc(C(NC(=O)C2CCCCC2)c2c(O)ccc3ccccc23)cc1 (stereo not given)	GLP-1R inv ag 4.47µM, GLP1R cytotox inconclusive
N/C(=N\OC(=O)c1ccc(Br)o1)c1ccccn1	GLP-1R inv ag inconclusive
CNC(=S)NN=C(C)CCCC(C)=NNC(=S)NC	GLP-1R inv ag inconclusive, GLP1R cytotox 1.78µM (no result: GCN5L2 inh)
COc1cc(/C=N\NC(=O)CC#N)ccc1OC/C=C/c1ccccc1	GLP-1R inv ag 12.6µM
CC(=O)c1ccc(NC(=O)C(C)n2nc(-c3ccccc3)c3cc(Cl)ccc32)cc1 (stereo not given)	GLP-1R inv ag 6.3µM
Clc1ccc(-c2nnc(CSc3nnc(-c4cccs4)n3Cc3ccccc3)o2)cc1	GLP-1R inv ag 10µM
CCOc1ccc(NC(=O)NCC2CCN(c3ccc(OC)cc3)C2)cc1 (stereo not given)	none
CCOC(=O)C1C(=O)C=C(c2ccc(C)cc2)CC1c1ccc([N+](=O)[O-])cc1 (stereo not given)	GLP-1R inv ag 10µM
CC(=NNC(=S)N1CCN(C2CCCCCC2)CC1)c1ccccn1	RGS4 inhibitor inconclusive, GLP1R cytotox 0.316µM (no result: GCN5L2 inh)
COc1ccc(N(CC(=O)NCCc2ccc(Cl)cc2)S(=O)(=O)c2c(C)[nH]c(=O)[nH]c2=O)cc1	none
Cc1ccc(SCCNC(=S)Nc2ccccc2)cc1	GLP-1R inv ag inconclusive, GLP1R cytotox inconclusive (no result: GCN5L2 inh)
COc1cccc2sc(N(Cc3cccnc3)C(=O)C3CCCCC3)nc12	GLP-1R inv ag inconclusive (no result: GLP1R ag)
